Experimental data published in PubChem BioAssay AID652054 (National Center for Advancing Translational Sciences (NCATS), 2013).
Screen size: about 360,000 compounds; about 9,100 (2.5%) were called active. Another 4% or so got no clear call; they are omitted. Only a selection was taken, and actives are over-represented in it overall. Values without a mark were called inactive. Rule as the data show it: active = max response below about -50%; inconclusive = no clear call, values can overlap the other calls; inactive = above that.

Biological target: D(3) dopamine receptor (Homo sapiens) (UniProt P35462)
Sequence (P35462 whole entry, looked up): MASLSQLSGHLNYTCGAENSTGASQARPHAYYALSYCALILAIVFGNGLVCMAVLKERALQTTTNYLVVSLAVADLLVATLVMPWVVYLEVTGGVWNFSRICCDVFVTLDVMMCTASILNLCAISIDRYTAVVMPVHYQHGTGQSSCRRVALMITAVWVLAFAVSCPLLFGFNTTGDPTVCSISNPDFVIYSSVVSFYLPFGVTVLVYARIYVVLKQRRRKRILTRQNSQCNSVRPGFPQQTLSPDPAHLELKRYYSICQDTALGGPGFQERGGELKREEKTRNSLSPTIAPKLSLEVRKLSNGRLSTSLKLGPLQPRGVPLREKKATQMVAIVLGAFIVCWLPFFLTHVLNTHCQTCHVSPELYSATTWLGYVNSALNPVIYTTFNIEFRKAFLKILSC
Test: qHTS of D3 Dopamine Receptor Antagonist: qHTS
Conditions: D3R cells, DiscoveRx beta-arrestin luminescence, antagonist mode; active compounds read low
Outline: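 Cells plated overnight at 1500 cells/well, then exposed to library compounds with dopamine controls for 90 minutes at 37 degrees C. DiscoveRx reagent added for 30–60 minutes at room temperature; luminescence read, quantitative HTS format.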
% is scaled to controls: 0 for no effect and ±100 for the full control effect.

In order of rising max response, negative = inhibition:
1. O=C(CCN1CCCCC1)NCC(=O)Nc1ccc(Br)cc1C(=O)c1ccccc1  -29.9%
2. CCOc1ccc(CN(CCCl)CCCl)cc1C(=O)OC  -27.4%
3. c1ccc(N2Cc3ccccc3-n3nncc3C2)nc1  -20.4%
4. CCOC(=O)[C@]12Cc3ccccc3[C@H]1N(C1CCCCC1)C(=O)c1cc(OC)ccc12  -14.9%
5. CC(=O)C1(O)CCC2C3CCC4=C(Cl)C(=O)CCC4(C)C3CCC21C (configuration not stated)  -13.9%
6. CN1CCC(OC(=O)c2cccc(F)c2)CC1  -13.8%
7. CC(C)CN1Cc2cc(N3CCCCC3)ccc2-n2nncc2C1  -13.6%
8. Cc1nc2nc(C)c(CCC(=O)N3CCC4(CC3)OCCO4)c(C)n2n1  -10.8%
9. OC(Cn1c2ccccc2c2ccccc21)C[n+]1ccccc1 (configuration not stated)  -9.75%
10. CCN1CCN(C(=O)Cc2coc3cc(C)cc(C)c23)CC1  -9.21%
11. Cn1c(O)c(C(=Nc2ccc(F)cc2)c2ccccc2)c(=O)n(C)c1=O  -8.88%
12. O=C1NCN(c2ccccc2)C12CCN(C(c1cccs1)c1nnnn1C1CCCCC1)CC2 (configuration not stated)  -8.63%
13. CC(C)c1ccc(OCC(=O)N2CCCN(C)CC2)cc1  -7.58%
14. CCN1CC2C3CCC(C)(O3)C2C1 (configuration not stated)  -7.4%
15. Clc1ccc2nc3c(c(-c4ccccc4)c2c1)CNCC3  -1.49%
16. CN(C)S(=O)(=O)c1cc(C(=O)N2CCC(C(=O)O)(c3ccccc3)CC2)ccc1Cl  -1.23%
17. COc1ccc(C(=O)C2CN(C)CC2C(=O)c2ccc(OC)cc2)cc1 (configuration not stated)  -1.15%
18. CN1CCN(C(=O)COc2ccc(C(C)(C)C)cc2Br)CC1  0%
19. c1cc2c(cc1C1OCC3C(c4ccc5c(c4)OCO5)OCC13)OCO2 (configuration not stated)  1.57%
20. C[C@]12CCC3C(CC[C@H]4[C@H](O)[C@H](O)CC[C@]34C)C1CC[C@@H]2O (some centres not stated)  2.6%
21. Cc1ccc(Cn2c(C)c3cnn(CC(=O)N4CCC5(CC4)OCCO5)c(=O)c3c2C)cc1  3.94%
22. O=C1C2CCN(CC2)C1(CO)CO  5.89%
23. O=C(COC(=O)Cc1ccccc1)Nc1ccc(F)cc1  6.49%
24. CCC1(CC(C)c2ccccc2)C(=O)NC(=O)NC1=O (configuration not stated)  6.61%
25. O=c1[nH]c2ccccc2n1C1CCN(C(c2ccnc3ccccc23)c2nnnn2Cc2ccccc2)CC1 (configuration not stated)  9.58%
26. C[C@]12CC[C@H](O)CC1=C([N+](=O)[O-])CC1C2CC[C@@]2(C)C1CC[C@@H]2O (some centres not stated)  10.3%
27. Cc1nc2ccccn2c1P(=S)(N1CCCCC1)N1CCCCC1  12%
28. CCOc1cccc(=NC2CCCCC2)c2c(C)[nH]c(C)c12  13.5%
29. Cc1ccc(P(=S)(c2ccc(C)o2)N2CCOCC2)o1  14%
30. c1cncc(CNCCc2c[nH]c3ccccc23)c1  14.8%
31. O=c1[nH]c2ccccc2n1C1CCN(C(c2ccccc2)c2nnnn2Cc2ccccc2)CC1 (configuration not stated)  71.4%
32. COc1ccc(-n2nnnc2C(c2cccc3ccccc23)N2CCC(n3c(=O)[nH]c4ccccc43)CC2)cc1 (configuration not stated)  117%

For `CC(C)c1ccc(OCC(=O)N2CCN(C)CC2)c(Br)c1`, the max response, negative = inhibition was -52% (active).
`Cc1cc(C)cc(NC(=S)NC2CC3CCCC(C2)N3Cc2cccs2)c1` (configuration not stated) was tested, and the max response, negative = inhibition was -81.8% (active).
With `Cc1ccc(Cn2nnnc2CN2CCC(n3nnc4ccccc43)CC2)cc1` the max response, negative = inhibition was -69% (active).
For `Cc1ccc(C2CN(C)CC2C(=O)c2ccc(F)cc2)cc1` (configuration not stated), the max response, negative = inhibition was -102% (active).
With `CC(=O)OC1C2(CC3N4C(=O)C5(CO)SSC4(CC31O)C(=O)N5C)OC(C)C(C)(C)C2=O` (configuration not stated) the max response, negative = inhibition was -98.1% (active).
